In PubChem BioAssay (Tox21) one finds Potency, outcome and activity change, positive = activation data, which are given here for 32 compounds.

In experiment [1] the target is Thyrotropin receptor (Homo sapiens) (UniProt P16473). Nature of the experiment: qHTS assay to identify small molecule agonists of the thyroid stimulating hormone receptor (TSHR) signaling pathway (AID 1224843). Also: nearly all actives have a fitted effect of over 45% in size. Also: potency is read from the fitted curve at half-maximal effect. In short, it runs like this:
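Cell line HEK293 with TSHR; density 800/well. Exposure 30 min RT. Readout HTRF cAMP (cAMP-d2/anti-cAMP-cryptate), 1 h RT before reading.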
A general note: In qHTS, concentration-response curves come from the screen itself.

The nature of experiment [2]: qHTS assay to identify small molecule agonists of the hypoxia (HIF-1) signaling pathway - cell viability counter screen (AID 1224844). Also: nearly all actives have a fitted effect of over 50% in size. Also: potency is read from the fitted curve at half-maximal effect. In short, it runs like this: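 Multiplexed with the HRE beta-lactamase assay, this viability read used CellTiter-Glo luminescence (30 min, RT) on HRE-bla ME-180 cells treated 17 hrs with compounds in 0.5% dialyzed FBS medium.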
Experiment [3] is described as follows: qHTS assay to identify small molecule agonists of H2AX (AID 1224845; active = well fitted activation curve with a large enough effect in the signal ratio in the repeat runs, not every such curve was filed as active; the % refers to the signal ratio). In short, it runs like this: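 Wild-type CHO-K1 cells plated overnight, then exposed 3 hr at 37C to compounds at 15 concentrations (0.76% DMSO). Lysed, then HTRF anti-pH2AX(S139)-cryptate/anti-H2AX-d2 detection after 24 hr at room temperature; emissions 665 and 620 nm.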
The nature of experiment [4]: qHTS assay to identify small molecule agonists of H2AX - cell viability counter screen (AID 1224847). Also: nearly all actives have a fitted effect of over 30% in size. Also: potency is read from the fitted curve at half-maximal effect. In short, it runs like this:
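Counter-screen for viability: CellTiter-Glo ATP luminescence read after 3 h compound treatment (15-point titration, 0.76% DMSO final) of CHO-K1 cells at 37C, with 30 min room-temperature reagent incubation.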

The nature of experiment [5]: qHTS RealTime-Glo MT Cell Viability Assay in HepG2 cells - 24 hour (AID 1224867; active = well fitted curve in the direction sought with a large enough effect in the repeat runs; an effect the other way counts as inactive or inconclusive; also: nearly all actives have a fitted effect of over 50% in size). In short, it runs like this:
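Tox21 10K library screened in qHTS format on HepG2 cells carrying RealTime-Glo reagents. Compounds were added after a 5 h preincubation, and the luminescent signal from continuous culture was measured repeatedly during 40 h treatment.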

The nature of experiment [6]: qHTS RealTime-Glo MT Cell Viability Assay in HEK293 cells - 32 hour (AID 1224868; active = well fitted curve in the direction sought with a large enough effect in the repeat runs; an effect the other way counts as inactive or inconclusive; also: nearly all actives have a fitted effect of over 50% in size; also: potency is read from the fitted curve at half-maximal effect). In short, it runs like this:
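Luminescence generated by NanoLuc from substrate produced by living HEK293 cells served as the viability signal. Each value reflects the reading at its stated time point during continuous 40 h compound exposure at 37 C.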

Experiment [7] can be described thus: A CellTox Green Cytotoxicity Assay to monitor cytotoxicity in HEK293 cells - 0 hour (AID 1224869; active = well fitted curve in the direction sought with a large enough effect in the repeat runs; an effect the other way counts as inactive or inconclusive; also: nearly all actives have a fitted effect of over 50% in size). In short, it runs like this: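 Seeding of HEK293 cells together with cytotoxicity dye preceded a 5 h incubation at 37 C/5% CO2. Test compounds in DMSO were then added and fluorescence monitored across 40 h.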
Experiment [8] can be described thus: qHTS assay to identify small molecule agonists of the hypoxia (HIF-1) signaling pathway (AID 1224846; active = well fitted activation curve with a large enough effect in the signal ratio in the repeat runs, not every such curve was filed as active; the % refers to the signal ratio). In short, it runs like this:
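Hypoxia-pathway activation was scored as increased beta-lactamase from an HRE-controlled reporter in ME-180 cells; plated at 2,000 cells per well with 0.5% dialyzed FBS, they were exposed 17 hrs to compounds and then given CCF4-AM.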

Experiment [9] is described as follows: qHTS assay to identify small molecule antagonists of the estrogen related receptor (ERR) signaling pathway from Tox21 library (AID 1224848; active = well fitted curve in the direction sought with a large enough effect in the repeat runs; an effect the other way counts as inactive or inconclusive; also: nearly all actives have a fitted effect of over 50% in size; also: potency is read from the fitted curve at half-maximal effect). In short, it runs like this: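 Screening used an ERR reporter line supplied by NTP, exposed for 18 h at 37 C to library compounds delivered in DMSO. Signal was luciferase luminescence developed with ONE-Glo at room temperature for 30 min.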

A short description of experiment [10]: qHTS assay to identify small molecule agonists of the estrogen related receptor (ERR) signaling pathway from Tox21 library (AID 1224849). Also: nearly all actives have a fitted effect of over 15% in size. The conditions noted are these: ERR reporter cell line, ONE-Glo luciferase, 18 h; at 92.4 µM (top of the series) unless noted. In short, it runs like this:
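Six hours post-seeding at 37 C/5% CO2, ERR cells receive DMSO-solubilised compounds; after 18 h at 37 C, ONE-Glo reagent is applied and luminescence recorded.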

The structures appear in SMILES notation. A number with no mark means an inactive call. Inconclusive results are not listed. The source made the active and inactive calls. Unless noted, calls follow the shape of the full dose curve.
% is scaled to controls: 0 for no effect and ±100 for the full control effect.

Chain of Thyrotropin receptor (Homo sapiens) (P16473 whole entry, looked up): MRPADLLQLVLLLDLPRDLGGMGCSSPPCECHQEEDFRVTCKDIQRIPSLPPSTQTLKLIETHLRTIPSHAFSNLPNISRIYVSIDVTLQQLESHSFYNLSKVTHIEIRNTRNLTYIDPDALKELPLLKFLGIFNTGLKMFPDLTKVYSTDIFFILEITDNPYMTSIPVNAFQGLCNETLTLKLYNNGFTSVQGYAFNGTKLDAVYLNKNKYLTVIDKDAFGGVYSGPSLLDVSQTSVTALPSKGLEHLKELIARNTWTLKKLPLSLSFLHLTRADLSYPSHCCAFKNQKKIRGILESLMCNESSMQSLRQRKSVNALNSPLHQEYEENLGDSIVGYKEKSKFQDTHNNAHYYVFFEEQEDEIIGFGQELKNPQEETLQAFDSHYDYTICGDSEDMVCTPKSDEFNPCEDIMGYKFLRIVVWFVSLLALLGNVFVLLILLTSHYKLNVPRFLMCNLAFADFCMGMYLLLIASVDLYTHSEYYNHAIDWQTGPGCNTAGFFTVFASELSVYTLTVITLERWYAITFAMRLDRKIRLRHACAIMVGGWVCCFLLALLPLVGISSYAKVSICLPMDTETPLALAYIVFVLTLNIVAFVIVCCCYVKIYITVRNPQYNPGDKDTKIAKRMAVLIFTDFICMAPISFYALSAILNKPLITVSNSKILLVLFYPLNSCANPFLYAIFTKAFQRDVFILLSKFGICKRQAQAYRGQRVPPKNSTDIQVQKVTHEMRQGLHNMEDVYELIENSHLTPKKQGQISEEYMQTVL

For the compound `CCCCCCCCCCCCCCCCC(=O)O`, the Potency entry in experiment [1], in experiment [2], in experiment [3], in [4], in experiment [6] and in [7] was “inactive” each time. The call in [5] was inactive.
For `CCC[Si](OC)(OC)OC`, the Potency result in experiment [1], in [2], in [4], in [9], in experiment [6] and in experiment [7] was “inactive” each time. For the same compound, the call in experiment [8] was inactive. Also, the activity change, positive = activation in experiment [10] was -6.41%.
Turning to `c1ccc(CCNc2nc(-c3ccccc3)cs2)cc1`, the Potency entry in [1], in experiment [2], in [3], in experiment [6] and in experiment [7] was “inactive” each time. In addition, in [5], the compound was called inactive.
`CC(C)(C(=O)O)c1ccc(C(O)CCCN2CCC(C(O)(c3ccccc3)c3ccccc3)CC2)cc1` (centres undefined): the Potency entry in [1], in experiment [2], in experiment [3], in experiment [4], in experiment [6] and in [7] was “inactive” throughout. Moreover, the outcome in [5] was inactive.
In the case of `CC1=C(C)C(=O)C(CCCCC#CCCCC#CCO)=C(C)C1=O`, the Potency result in experiment [1], in experiment [2] and in experiment [7] was “inactive” each time. Besides, the call in experiment [8] was inactive. For the same compound, the Potency is 49.2 µM (active) in [4], 13.3 µM (active) in [9] and 0.674 µM (active) in [6]. Also, the activity change, positive = activation in [10] is -50.9% [at 42.5 µM].
As to `CCCCCCCCNC`, the Potency entry in [1], in experiment [2], in experiment [4], in [6] and in experiment [7] was “inactive” in each case. The compound was classed as inactive in [8] and in [5].
For the compound `CCCCCCCCCCCCSC#N`, the Potency result in experiment [1], in [2], in experiment [3], in experiment [9] and in experiment [6] was “inactive” in each case. In experiment [10], the activity change, positive = activation was 0.292%.
As to `CC(=O)S[C@H](C(=O)N[C@H]1Cc2ccccc2[C@H]2CCC[C@@H](C(=O)O)N2C1=O)C(C)C`, the Potency result in experiment [1], in experiment [2], in experiment [4], in experiment [9], in experiment [6] and in [7] was “inactive” each time. The result in [8] and in experiment [5] was inactive. Besides, the activity change, positive = activation in experiment [10] is 1.31%.
For the compound `O=C(O)c1ccncc1`, the Potency result in [1], in experiment [2], in [3] and in experiment [7] was “inactive” each time. For the same compound, in experiment [10], the activity change, positive = activation was -23.5%. The outcome in experiment [5] was inactive.
On to `CCCc1ccc(OC)cc1`, for which the Potency result in [1], in [2], in experiment [3], in [4] and in experiment [7] was “inactive” in each case. Besides, the outcome in experiment [5] was inactive.
In the case of `CCOc1ccc2c(c1)C(C)CC(C)(C)N2` (centres undefined), the Potency result in experiment [1], in experiment [2], in experiment [4] and in experiment [6] was “inactive” in each case. Besides, the outcome in experiment [8] and in [5] was inactive.
With `OCC(O)c1ccccc1` (centres undefined), the Potency entry in [1], in experiment [3], in experiment [6] and in experiment [7] was “inactive” each time. The Potency in experiment [2] was 38.9 µM (active). For the same compound, the result in experiment [5] was inactive.
Regarding `CCN(CC)CC(=O)OCC(=O)[C@@]1(O)CC[C@H]2[C@@H]3CCC4=CC(=O)CC[C@]4(C)[C@H]3[C@@H](O)C[C@@]21C`, the Potency entry in experiment [1], in [2], in [3], in experiment [4], in [6] and in experiment [7] was “inactive” each time. For the same compound, the outcome in [5] was inactive.
Consider `CC1(C)CC(O)CC(C)(C)N1[O]`, for which the Potency result in [1], in [2], in experiment [3], in experiment [4] and in experiment [7] was “inactive” in each case. In experiment [5], the outcome was inactive.
Turning to `COc1cc(CNC(=O)CCCC/C=C/C(C)C)ccc1O`, the Potency result in experiment [1], in [2], in [3] and in experiment [7] was “inactive” in each case. The outcome in experiment [5] was inactive. Moreover, the Potency in experiment [6] was 7.56 µM (active).
With `NC(=O)c1ccccc1`, the Potency entry in experiment [1], in experiment [2], in experiment [3], in [4], in experiment [6] and in experiment [7] was “inactive” throughout.
In the case of `O=c1[nH][nH]c2ccccc12`, the Potency result in experiment [1], in [2], in experiment [4] and in [7] was “inactive” in each case. For the same compound, the compound was called inactive in experiment [8] and in experiment [5].
Consider `O=C(NC1CCN(CCc2c[nH]c3ccccc23)CC1)c1ccccc1`, for which the Potency result in experiment [1], in experiment [2], in experiment [4] and in experiment [7] was “inactive” each time. The outcome in experiment [8] was inactive. For the same compound, in experiment [6], the Potency was 7.56 µM (active).
`c1ccc(CN(Cc2ccccc2)Cc2ccccc2)cc1`: the Potency in experiment [1] is 17.2 µM (active). Besides, the Potency entry in experiment [2], in [3] and in [6] was “inactive” in each case. Also, the compound was classed as inactive in experiment [5].
In the case of `S=c1[nH][nH]c(=S)s1`, the Potency entry in [1], in experiment [2], in experiment [4] and in [7] was “inactive” each time. For the same compound, the compound was called inactive in experiment [8] and in [5].
Turning to `CC(C)CCCCCCCOC(=O)c1ccc(C(=O)OCCCCCCCC(C)C)c(C(=O)OCCCCCCCC(C)C)c1`, the Potency result in experiment [1], in [2], in [9], in experiment [6] and in [7] was “inactive” each time. The call in experiment [8] and in experiment [5] was inactive. Also, the activity change, positive = activation in experiment [10] is -6.08%.
For `Cc1ccc2c(Cl)cc(Cl)c(O)c2n1`, the Potency entry in experiment [1], in experiment [2], in [4] and in [7] was “inactive” in each case. For the same compound, the compound was classed as inactive in [8].
Take `CCOc1cc(OCC)c(C(C)=O)cc1OCC`: the Potency result in [1], in experiment [2] and in experiment [4] was “inactive” throughout. Moreover, the call in experiment [8] and in experiment [5] was inactive. The activity change, positive = activation in experiment [10] was -33.9%. For the same compound, in experiment [6], the Potency is 21.5 µM (active).
Regarding `Cc1c(Cl)cccc1Nc1ccccc1C(=O)O`, the Potency result in [1], in experiment [2], in [3] and in experiment [7] was “inactive” throughout. The compound was called inactive in [5].
On to `O=C1C=CCCC1`, for which the Potency result in experiment [1], in [2], in experiment [3], in experiment [4], in experiment [6] and in [7] was “inactive” each time. In experiment [5], the compound was classed as inactive.
Consider `CCCCCCCCCCCC(=O)OCC`, for which the Potency entry in experiment [1], in experiment [2], in experiment [3], in experiment [4], in [6] and in experiment [7] was “inactive” each time. In addition, the compound was classed as inactive in experiment [5].
For the compound `O=Cc1ccc(Cl)c([N+](=O)[O-])c1`, the Potency entry in [1], in [2], in experiment [4] and in experiment [7] was “inactive” in each case. Further, the result in [8] and in experiment [5] was inactive. In experiment [9], the Potency is 54.5 µM (active). Besides, in experiment [10], the activity change, positive = activation was -38.6%.
In the case of `COc1ccc(/C=C/S(=O)(=O)NC(=O)c2ccc(C)cc2Cl)cc1`, the Potency entry in [1], in experiment [2], in experiment [4], in experiment [6] and in experiment [7] was “inactive” each time. Also, the outcome in experiment [8] and in experiment [5] was inactive.
In the case of `O=C(Nc1ccc2c(c1)Cc1ccccc1-2)C(F)(F)F`, the Potency result in experiment [1], in experiment [2], in experiment [3], in [4] and in experiment [7] was “inactive” each time.
As for `Cc1c(Nc2ncccc2C(=O)O)cccc1C(F)(F)F`, the Potency result in [1], in [2], in [3], in experiment [4] and in [7] was “inactive” in each case. For the same compound, the compound was classed as inactive in experiment [5].
As for `O=P(c1ccccc1)(c1ccccc1)c1ccccc1`, the Potency entry in experiment [1], in [2], in [4], in experiment [6] and in experiment [7] was “inactive” throughout. Further, the compound was called inactive in [8] and in [5].
For the compound `NC(=O)c1cc[n+](CC2=C(C(=O)[O-])N3C(=O)[C@@H](NC(=O)Cc4cccs4)[C@H]3SC2)cc1`, the Potency entry in experiment [1], in [2], in experiment [3], in experiment [4], in [6] and in experiment [7] was “inactive” each time. Further, in experiment [5], the result was inactive.
